{"source": "PubChem BioAssay AID1851", "about": "(National Center for Advancing Translational Sciences (NCATS), 2009)", "note": "The campaign covered roughly 16,000 compounds. About 2,600 (16%) were called active. About 20% were inconclusive and are not listed. A selection follows. A number with no mark means an inactive call. The call rests on the fitted dose curve; in most records, active means well fitted curve in the direction sought with a large enough effect; inconclusive means small, poorly fitted or top-dose-only effect, or effect the other way; inactive means no such curve, though single readings can be large or run the other way. On the % scale 0 is the no-effect control and ±100 the full control effect.", "data": [{"molecular_target": "Cytochrome P450 2D6 (Homo sapiens) (UniProt P10635)", "sequence (P10635 whole entry, looked up)": "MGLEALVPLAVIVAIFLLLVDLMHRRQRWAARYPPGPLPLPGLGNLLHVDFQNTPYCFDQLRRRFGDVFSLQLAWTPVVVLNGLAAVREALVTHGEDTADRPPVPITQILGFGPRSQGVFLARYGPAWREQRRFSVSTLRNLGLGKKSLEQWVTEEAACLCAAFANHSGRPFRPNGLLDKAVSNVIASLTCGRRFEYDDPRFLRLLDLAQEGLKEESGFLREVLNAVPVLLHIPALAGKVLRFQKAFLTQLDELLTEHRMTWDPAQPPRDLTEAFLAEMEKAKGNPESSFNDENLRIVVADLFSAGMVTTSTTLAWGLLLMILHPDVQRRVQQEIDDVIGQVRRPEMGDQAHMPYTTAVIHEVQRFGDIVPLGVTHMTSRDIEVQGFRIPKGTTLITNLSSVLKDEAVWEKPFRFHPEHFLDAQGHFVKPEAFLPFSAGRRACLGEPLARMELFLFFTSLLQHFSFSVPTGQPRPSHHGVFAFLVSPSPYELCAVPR", "test": "Cytochrome panel assay with activity outcomes", "conditions": "recombinant CYP, pro-luciferin dealkylation, luminescence, p450-cyp2d6; series mostly up to 57.1 µM", "values": [{"smiles": "Cn1c(=O)c(-c2ccccc2)nc2cncnc21", "AC50": "inactive"}, {"smiles": "CN(C(=O)c1cnc(N2CCN(c3ncccn3)CC2)c2ccccc12)c1ccc(Cl)cc1", "AC50": "12.6 µM (active)"}, {"smiles": "CN(C)Cc1ccccc1-c1nccc(N(C)Cc2ccco2)n1", "AC50": "0.794 µM (active)"}, {"smiles": "NCCCCCC(=O)O", "AC50": "inactive"}, {"smiles": "COCCN(CCOC)S(=O)(=O)c1ccc(C(=O)Nc2nc(C)c(C(C)=O)s2)cc1", "AC50": "inactive"}, {"smiles": "Cc1cc(C(F)(F)F)nn1CC(=O)Nc1cccnc1", "AC50": "12.6 µM (active)"}, {"smiles": "Cc1nn(C(C)(C)C)c(OC(=O)c2ccco2)c1Sc1ccccc1", "AC50": "inactive"}, {"smiles": "COc1ccc(Oc2ncc3nc(C)c(=O)n(C)c3n2)cc1", "AC50": "inactive"}, {"smiles": "CCC[C@@H]1C[C@@]1(CCC)C(NC(=O)c1ccccc1)c1cccc(Cl)c1", "note": "(some centres undefined)", "AC50": "3.16 µM (active)"}, {"smiles": "NCCCC(=O)O", "AC50": "inactive"}, {"smiles": "Cc1cc(=O)[nH]c(-n2[nH]c(C)cc2=O)n1", "AC50": "inactive"}, {"smiles": "O=c1[nH]c2cc(Br)cnc2nc1/C=C(\\O)c1ccc(F)cc1", "AC50": "inactive"}, {"smiles": "O=C1Nc2ccccc2C1=Nc1ccc(S(=O)(=O)Nc2nccs2)cc1", "activity, negative = inhibition": "16.3% [at 11.4 µM]"}, {"smiles": "CN(C)CCCc1c2ccccc2nc2ccc(Cl)cc12", "AC50": "1.58 µM (active)"}, {"smiles": "O=C1CC(c2ccc(F)cc2)Cc2nc(NCC3CCCO3)ncc21", "note": "(centres undefined)", "AC50": "inactive"}, {"smiles": "Cc1ccc(S(=O)(=O)NCCn2c(C)cc3ccccc32)cc1", "AC50": "8.91 µM (active)"}, {"smiles": "CN(Cc1ccco1)c1ncncc1-c1cccc(C#N)c1", "AC50": "inactive"}, {"smiles": "C[C@@H](C(=O)NCCc1c[nH]c2ccccc12)[C@H]1C[C@]1(C)[C@H](NC(=O)OCc1ccccc1)c1ccccc1", "AC50": "2 µM (active)"}, {"smiles": "CNc1nc(Cl)nc(NC(C)(C)C)n1", "AC50": "inactive"}, {"smiles": "CNc1cc(-c2ccccc2CN(C)C)ncn1", "AC50": "0.631 µM (active)"}, {"smiles": "C#CCSc1nnc(-c2sc3ccccc3c2Cl)o1", "AC50": "inactive"}, {"smiles": "Cc1c(C#N)c(=O)oc2ccc3ccccc3c12", "AC50": "inactive"}, {"smiles": "CCN1CCN(C(=O)N[C@H](C(=O)N[C@@H]2C(=O)N3[C@@H]2SC(C)(C)[C@@H]3C(=O)O)c2ccccc2)C(=O)C1=O", "AC50": "inactive"}, {"smiles": "O=c1c(-c2ccc(F)cc2)nc2cnc(N3CCOCC3)nc2n1C[C@H]1CCCO1", "AC50": "inactive"}, {"smiles": "O=C(O)[C@@H](O)c1ccc(F)cc1", "activity, negative = inhibition": "4.43% [at 11.4 µM]"}, {"smiles": "O=C(O)C1C2CCC(C2)C1C(=O)NCc1ccco1", "note": "(centres undefined)", "AC50": "inactive"}, {"smiles": "CCOC(=O)Cc1csc(NC(=S)NC(=O)c2ccc(F)cc2)n1", "AC50": "inactive"}, {"smiles": "C=CC[N+]1(CC#CCOC(c2ccccc2)c2ccccc2)CCOCC1", "AC50": "7.08 µM (active)"}, {"smiles": "CCCc1nn2c(=O)c(C(c3ccc(C)cc3)c3c(O)nc4sc(CCC)nn4c3=O)c(O)nc2s1", "AC50": "inactive"}, {"smiles": "FC(F)(F)c1nnc2c(Sc3ccccc3)nc3ccc(Cl)cc3n12", "AC50": "inactive"}, {"smiles": "CCOc1ccc(-n2c(=O)[nH]cc(C(=O)N3CCCc4ccccc43)c2=O)cc1", "AC50": "inactive"}, {"smiles": "CCCCOC(OCCCC)[C@H](O)CSc1ccc2ccccc2c1", "activity, negative = inhibition": "-15.8% [at 11.4 µM]"}, {"smiles": "O=C(c1ccc(-c2nnc(Nc3ccccc3)c3ccccc23)cc1)N1C[C@H]2C[C@H](C1)c1cccc(=O)n1C2", "AC50": "inactive"}, {"smiles": "C1CNCCOCCNCCN1", "AC50": "inactive"}, {"smiles": "O=C(Nc1nnc(C2CC2)s1)c1ccc(S(=O)(=O)c2ccccc2)cc1", "AC50": "inactive"}, {"smiles": "COc1c(/C=N/Nc2nc(N3CCCCC3)nc(N3CCCCC3)n2)cccc1[N+](=O)[O-]", "AC50": "inactive"}, {"smiles": "CN(C)Cc1ccc(O)c(CN(C)C)n1", "activity, negative = inhibition": "2.9% [at 11.4 µM]"}, {"smiles": "COc1ccc2[nH]cc(CCNc3ncnc4ccc(-c5ccccc5OC)cc34)c2c1", "AC50": "3.98 µM (active)"}, {"smiles": "Cc1cnc(CNc2ncncc2-c2ccoc2)cn1", "AC50": "inactive"}, {"smiles": "OC1CC2CC[C@H](C1)N2CCCN1c2ccccc2Sc2ccc(Cl)cc21", "note": "(some centres undefined)", "AC50": "0.0631 µM (active)"}, {"smiles": "O=C(O)c1cc(-c2ccncc2)nc2ccccc12", "activity, negative = inhibition": "8.68% [at 11.4 µM]"}, {"smiles": "Cc1ccc(C(=O)/C=C2\\NCC(C)NC2=O)cc1", "note": "(centres undefined)", "AC50": "inactive"}, {"smiles": "CC1=NN(c2ccc(S(=O)(=O)O)cc2)C(=O)/C1=C\\c1ccc(Cl)cc1", "activity, negative = inhibition": "5.53% [at 11.4 µM]"}, {"smiles": "COC(=O)N1CCC2(CCCN(Cc3ccc(C#N)cc3)C2)CC1", "AC50": "0.316 µM (active)"}, {"smiles": "CN(C)CCO[C@](C)(c1ccccc1)c1ccccn1", "AC50": "inactive"}, {"smiles": "CC(C)CC(=O)N[C@H](C(=O)N[C@H](C(=O)N[C@@H](CC(C)C)[C@H](O)CC(=O)N[C@@H](C)C(=O)N[C@@H](CC(C)C)[C@H](O)CC(=O)O)C(C)C)C(C)C", "AC50": "inactive"}, {"smiles": "CN(C)CCn1c(=O)n(Cc2ccco2)c(=O)c2c3c(sc21)CCCCC3", "AC50": "1.58 µM (active)"}, {"smiles": "CCc1ccc(CN(C(=O)c2cc3ccccc3oc2=O)C2CCS(=O)(=O)C2)cc1", "note": "(centres undefined)", "AC50": "inactive"}, {"smiles": "COC(=O)Cn1nc(-c2ccccc2)n(-c2ccccc2)c1=S", "AC50": "inactive"}, {"smiles": "CC(C)(C)C(=O)Nc1nnc(SCC(=O)NCc2cccs2)s1", "AC50": "inactive"}, {"smiles": "O=C(c1ccco1)N1CCC2(CC1)CCN(c1ccc(-c3ccccc3)cc1)CC2", "AC50": "inactive"}, {"smiles": "CC[C@H](CO)NCCN[C@@H](CC)CO", "AC50": "inactive"}, {"smiles": "Cc1ccc(S(=O)(=O)/C=C\\C#N)cc1", "AC50": "0.0158 µM (active)"}, {"smiles": "COc1ccc(NC(=O)N2CCC3(CC2)CCN(C(=O)c2cccn2C)CC3)cc1", "AC50": "inactive"}]}]}
